Source: PubChem BioAssay
The source made the active and inactive calls. Unless noted, the rule behind the calls is not given here.

Experiments:
[1] = HepG2 liver cancer cell viability effects, profiling panel, resazurin fluorescence, 24 h, PK04 Diversity Set (AID 1172); conditions: higher = more signal; note: test concentration not given here
[2] = basal S. cerevisiae growth modulation, no modifier, primary screen, OD600, strain BY4716, 24 h, basal condition (AID 1173); conditions: OD600, 24 h, higher = more signal, called active from +8 up or from −8 down
[3] = MM1S myeloma cell viability, profiling panel, resazurin fluorescence, basal, 24 h, PK04 Diversity Set (AID 1174); conditions: higher = more signal, called active from +8 up or from −8 down;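 note: MM1S multiple myeloma cell line; test concentration not given here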
[4] = target: Dihydroorotate dehydrogenase (quinone), mitochondrial (Plasmodium falciparum (isolate 3D7)) (UniProt Q08210); assay: PfDHODH enzyme inhibitors, primary screen, biochemical, C-terminal His tag, absorbance 600 nm (AID 1175); conditions: DCIP absorbance 600 nm, higher = more signal, called active from +8 up or from −8 down;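 note: recombinant parasite enzyme with a five histidine tag at its C terminus; test concentration not given here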
[5] = P. aeruginosa biofilm formation inhibitors, primary screen, strain PAO1, LB-PBS medium, absorbance 600 nm (AID 1176); note: test concentration not given here; conditions: P. aeruginosa PAO1 growth/biofilm, A600, 12 h; higher = more signal
[6] = S. cerevisiae RM11-1a growth modifiers, primary screen, strain RM11-1a, OD600, basal, 24 h (AID 1177); conditions: OD600, 24 h, higher = more signal, called active from +8 up or from −8 down;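 note: cultures grown under basal conditions with no added stressor; test concentration not given here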
[7] = E. coli acrAB mutant growth effects, primary screen, E. coli filamentation inducers, strain DRC39, OD650, 24 h (AID 1178); conditions: higher = more signal, called active from +8 up or from −8 down;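 note: growth measured as culture turbidity by optical density at 650 nm; test concentration not given here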
[8] = E. coli acrAB mutant growth effects, primary screen, E. coli filamentation inducers, strain DRC39, OD650, 48 h (AID 1179);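 note: screen aims at cell division blockers that make cells filament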; conditions: E. coli DRC39 delta-acrAB growth, higher = more signal, called active from +8 up or from −8 down
[9] = RPMI8226 myeloma cell viability, profiling panel, resazurin fluorescence, basal, 24 h, PK04 Diversity Set (AID 1180); conditions: higher = more signal;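 note: RPMI8826 multiple myeloma cell line at 5000 cells per well; test concentration not given here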
[10] = target: E3 ubiquitin-protein ligase XIAP (Homo sapiens) (UniProt P98170); assay: XIAP binders, primary screen, biophysical, small-molecule microarray, fluorescence 635 nm (AID 1181); conditions: small-molecule microarray binding, higher = more signal;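 note: score merges 667 nm emission and signal to noise over triplicate slides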
E3 ubiquitin-protein ligase XIAP (Homo sapiens), sequence (P98170 whole entry, looked up): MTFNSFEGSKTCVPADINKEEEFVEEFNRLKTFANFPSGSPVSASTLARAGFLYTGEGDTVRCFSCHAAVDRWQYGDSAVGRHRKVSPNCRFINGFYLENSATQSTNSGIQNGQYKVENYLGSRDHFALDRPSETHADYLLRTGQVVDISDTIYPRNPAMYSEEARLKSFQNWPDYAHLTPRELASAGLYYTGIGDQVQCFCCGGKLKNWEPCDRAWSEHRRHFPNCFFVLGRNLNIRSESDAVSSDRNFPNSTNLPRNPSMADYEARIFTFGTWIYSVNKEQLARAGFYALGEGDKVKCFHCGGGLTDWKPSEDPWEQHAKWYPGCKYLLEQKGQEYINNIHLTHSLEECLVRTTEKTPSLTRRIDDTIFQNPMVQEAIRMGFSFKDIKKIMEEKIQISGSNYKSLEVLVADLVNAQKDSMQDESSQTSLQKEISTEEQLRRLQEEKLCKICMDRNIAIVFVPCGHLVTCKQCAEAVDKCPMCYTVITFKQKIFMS

Dihydroorotate dehydrogenase (quinone), mitochondrial (Plasmodium falciparum (isolate 3D7)), sequence (Q08210 whole entry, looked up): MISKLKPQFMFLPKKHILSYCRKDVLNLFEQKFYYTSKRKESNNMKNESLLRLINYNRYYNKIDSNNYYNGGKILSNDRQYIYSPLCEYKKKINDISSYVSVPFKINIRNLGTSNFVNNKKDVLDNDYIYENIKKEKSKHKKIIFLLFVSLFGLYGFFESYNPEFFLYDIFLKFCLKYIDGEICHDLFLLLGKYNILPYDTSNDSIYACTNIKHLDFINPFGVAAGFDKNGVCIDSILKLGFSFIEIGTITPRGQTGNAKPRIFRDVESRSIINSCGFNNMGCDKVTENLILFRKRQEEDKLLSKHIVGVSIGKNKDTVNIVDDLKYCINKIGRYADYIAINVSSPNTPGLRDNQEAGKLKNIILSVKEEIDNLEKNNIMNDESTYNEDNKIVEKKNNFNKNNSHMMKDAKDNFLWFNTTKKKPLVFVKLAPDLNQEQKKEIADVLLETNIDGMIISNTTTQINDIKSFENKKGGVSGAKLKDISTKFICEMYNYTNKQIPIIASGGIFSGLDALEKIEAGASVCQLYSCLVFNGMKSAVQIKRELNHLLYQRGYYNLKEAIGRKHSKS

Compound | z-score [1] | z-score [2] | z-score [3] | composite z-score [4] | z-score [5] | z-score [6] | z-score [7] | z-score [8] | z-score [9] | composite z-score [10]
[N-]=[N+]=NCc1ccccc1C[C@@]1(C(=O)NCCN2CCOCC2)N=C(c2ccc(OCCCO)cc2)O[C@@H]1c1ccccc1CN=[N+]=[N-] | -0.709 | 0.326 (inactive) | -0.982 (inactive) | 1.06 (inactive) | 1.13 (inactive) | 1.15 (inactive) | 0.585 (inactive) | 0.239 (inactive) | -0.971 | 0.0905
O=C1C2C=CC(C(O)c3ccc(Br)cc3)N(Nc3ccccc3)C2C(=O)N1c1ccccc1 (stereo not given) | -0.69 | -3.48 (inactive) | -1.95 (inactive) | 1.02 (inactive) | 1.22 (inactive) | 0.501 (inactive) | -0.387 (inactive) | -0.604 (inactive) | -1.48 | 0.184
NC(=O)[C@@H]1[C@H]2C(=O)O[C@H](c3ccccc3)[C@H](c3ccccc3)N2[C@H](c2ccccc2OCCO)[C@@]12C(=O)Nc1ccc(C#CCCO)cc12 | 1.06 | -1.45 (inactive) | -0.476 (inactive) | -0.58 (inactive) | -0.104 (inactive) | 0.895 (inactive) | 0.386 (inactive) | -0.318 (inactive) | -1.29 | -0.0048
COC(=O)[C@@]1(Cc2ccc(F)cc2)[C@H]2c3cc(C(=O)N(C)C)n(CCSCCO)c3C[C@H]2CN1C(=O)c1ccccc1 | -0.234 | -0.0857 (inactive) | -0.42 (inactive) | -0.467 (inactive) | 0.399 (inactive) | 0.0891 (inactive) | -0.514 (inactive) | -0.32 (inactive) | -0.107 | -0.234
COCCOC(=O)N1C(=O)[C@@]2(c3cc(C#Cc4ccc(OC)cc4)ccc31)[C@H](c1ccc(OCCO)cc1)N1[C@H](c3ccccc3)[C@H](c3ccccc3)OC(=O)[C@H]1[C@@H]2C(N)=O | -0.83 | 1.71 (inactive) | -1.85 (inactive) | -0.675 (inactive) | 3.36 (inactive) | 2.82 (inactive) | 0.721 (inactive) | 0.366 (inactive) | -2.36 | 0.269
COc1ccc([Si](C)(C)[C@H]2[C@H](CCn3cc(CCO)nn3)O[C@@]3(C(=O)N(Cc4cccc(N5C(=O)c6cccc7cccc5c67)c4)c4ccccc43)[C@@H]2C)cc1 | -2.74 | 0.425 (inactive) | -6.02 (inactive) | -0.455 (inactive) | 1.76 (inactive) | 2.16 (inactive) | 2.38 (inactive) | 1.74 (inactive) | -5.82 | 0.235
NCCCCCCNC(=O)[C@H]1C[C@H]2C(=O)N3CCC[C@H]3C(=O)N2[C@H]1c1ccc(O)cc1 | -0.541 | -0.438 (inactive) | -0.431 (inactive) | -0.245 (inactive) | -0.0059 (inactive) | -1.09 (inactive) | 0.0967 (inactive) | -0.676 (inactive) | -0.508 | -0.223
C=CCC(OC(C)=O)[C@@H]1[C@@H](N(Cc2cc3ccccc3o2)C(=O)Cc2ccc(OC)cc2)c2cc(OCCCO)ccc2N1C(=O)c1ccc(-c2ccccc2)cc1 (stereo not given in full) | -0.877 | -0.464 (inactive) | 1.05 (inactive) | 0.849 (inactive) | -0.558 (inactive) | 0.275 (inactive) | 0.66 (inactive) | 0.16 (inactive) | 0.337 | -0.0575
C/C=C/[C@@H](CCn1cc([C@H](O)c2ccccc2)nn1)[Si](C)(C)c1ccc(OC)cc1 | 0.121 | -1.5 (inactive) | -0.567 (inactive) | -0.222 (inactive) | 0.0002 (inactive) | 0.72 (inactive) | 0.508 (inactive) | -0.253 (inactive) | -0.472 | -0.0918
COc1ccc(C(=O)Nc2ccc(CN3C(=O)[C@@]4(O[C@@H](CC(=O)N5Cc6ccccc6C[C@H]5CO)[C@H]([Si](C)(C)c5ccc(OC)cc5)[C@H]4C)c4ccccc43)cc2)cc1 | 0.473 | -0.273 (inactive) | -1.66 (inactive) | -3.48 (inactive) | 0.896 (inactive) | 1.23 (inactive) | 0.704 (inactive) | 0.241 (inactive) | -1.04 | -0.127
[N-]=[N+]=Nc1ccccc1[C@@H]1OC(c2ccc(OCCCO)cc2)=N[C@]1(CCS(=O)(=O)c1ccccc1)C(=O)NCc1ccccc1 | -0.287 | 1.18 (inactive) | -0.37 (inactive) | -2.59 (inactive) | 0.727 (inactive) | 1.4 (inactive) | 0.439 (inactive) | 1.01 (inactive) | -0.893 | 0.125
OCc1ccc(-c2cc[n+](Cc3cccc(OC(F)(F)F)c3)cc2)cc1 | -0.0785 | -0.615 (inactive) | -0.297 (inactive) | -5.09 (inactive) | 0.282 (inactive) | -0.327 (inactive) | 0.188 (inactive) | 0.147 (inactive) | -0.784 | 0.222
CN(C)CCCN1C(=O)[C@@]2(Cc3ccccc31)c1ccccc1C(=O)N(Cc1ccccc1)[C@H]2c1ccc(CO)cc1 | 1.18 | 0.225 (inactive) | 1.04 (inactive) | -6.03 (inactive) | 0.587 (inactive) | -0.549 (inactive) | 0.672 (inactive) | -0.245 (inactive) | 0.246 | -0.176
Cc1cc(C)c(C(O)C2C=CC3C(=O)N(c4ccccc4)C(=O)C3N2Nc2ccc([N+](=O)[O-])cc2)c(C)c1 (stereo not given) | -0.221 | 0.414 (inactive) | -0.237 (inactive) | -0.212 (inactive) | 1.64 (inactive) | 0.258 (inactive) | -0.777 (inactive) | -0.624 (inactive) | 0.0375 | 0.0827
CC1CC/C=C\[C@H]2OC34C=CCN(Cc5ccccc5)C(=O)[C@H]3N(CCO)C(=O)[C@@H]4C2C(=O)O1 (stereo not given in full) | -0.811 | -0.73 (inactive) | 0.32 (inactive) | 0.622 (inactive) | -0.758 (inactive) | 0.606 (inactive) | 0.98 (inactive) | 0.566 (inactive) | 0.301 | -0.147
COc1ccccc1CN1C(=O)c2ccccc2[C@@]2(Cc3ccccc3N(C3CC3)C2=O)[C@@H]1c1ccc(CO)cc1 | 0.409 | 0.162 (inactive) | -0.319 (inactive) | -6.76 (inactive) | -0.255 (inactive) | -0.522 (inactive) | -0.473 (inactive) | -0.694 (inactive) | -0.343 | -0.232
C[C@]12C(=O)N(CCCCCO)[C@@H]3C(=O)N(c4ccc(Cl)cc4)CC=CC31O[C@@H]1/C=C\CCCOC(=O)C12 (stereo not given in full) | -0.626 | -0.225 (inactive) | 0.194 (inactive) | -0.841 (inactive) | -0.677 (inactive) | -0.605 (inactive) | -0.308 (inactive) | -0.175 (inactive) | -0.135 | 0.234
CC(C)(C)OC(=O)CC[C@]1(C(=O)O)COC(c2ccc(OCCCO)cc2)=N1 | 0.265 | 0.167 (inactive) | -0.249 (inactive) | -0.055 (inactive) | -0.596 (inactive) | 0.433 (inactive) | -0.341 (inactive) | -0.447 (inactive) | -0.0624 | -0.118
CN(C)CCCCNC(=O)[C@H]1C[C@H]2C(=O)N[C@@H](CCCC[N+](C)(C)C)C(=O)N2[C@H]1c1cccc(OCCO)c1 | 0.49 | 0.168 (inactive) | 0.505 (inactive) | -0.119 (inactive) | 1.06 (inactive) | -0.557 (inactive) | -0.163 (inactive) | -0.853 (inactive) | -0.0588 | -0.243
COC(=O)[C@@]1(Cc2ccccc2N=[N+]=[N-])N=C(c2ccc(OCCCO)cc2)O[C@H]1c1ccccc1 | -4.36 | -0.642 (inactive) | -7.63 (inactive) | 1.66 (inactive) | 0.77 (inactive) | 1.76 (inactive) | 0.044 (inactive) | -1.12 (inactive) | -7.12 | 0.0472
CCCCC(CC)C(O)C1C=CC2C(=O)NC(=O)C2N1Nc1ccccn1 (stereo not given) | -1.39 | 0.332 (inactive) | -1.51 (inactive) | 0.56 (inactive) | 1.2 (inactive) | 0.852 (inactive) | -0.486 (inactive) | -0.112 (inactive) | -0.675 | 0.24
COC(=O)[C@@]1(Cc2ccc(OC)cc2)[C@H]2c3cc(C(=O)N4CCCC4)n(CCc4ccc(O)c(OC)c4)c3C[C@H]2CN1C(=O)c1ccccc1 | -0.21 | 0.768 (inactive) | -0.427 (inactive) | -0.474 (inactive) | 0.467 (inactive) | 0.279 (inactive) | -0.744 (inactive) | -0.939 (inactive) | -0.125 | 0.659
COCCOC(=O)N1C(=O)[C@@]2(c3ccccc31)[C@H](c1ccc(OCCO)cc1)N1[C@H](c3ccccc3)[C@H](c3ccccc3)OC(=O)[C@H]1[C@@H]2C(=O)NC[C@H](O)c1ccccc1 | 0.37 | 1.96 (inactive) | -0.261 (inactive) | -1.93 (inactive) | 2.32 (inactive) | 2.94 (inactive) | 0.271 (inactive) | 0.193 (inactive) | -0.25 | -0.148
COCCOC(=O)N1C(=O)[C@@]2(c3cc(C#CC4(O)CCCCCC4)ccc31)[C@H](C(=O)NC[C@H](O)c1ccccc1)[C@H]1C(=O)O[C@H](c3ccccc3)[C@H](c3ccccc3)N1[C@@H]2c1ccc(OCCO)cc1 | 1.49 | 0.385 (inactive) | -0.909 (inactive) | -1.38 (inactive) | 1.05 (inactive) | 2.73 (inactive) | 0.608 (inactive) | 0.187 (inactive) | 0.0705 | 0.643
CC(C)(C)N1CC=CC23O[C@@H]4C=CCCOC(=O)C4[C@H]2C(=O)N(CCCO)[C@@H]3C1=O (stereo not given in full) | -0.884 | -0.434 (inactive) | -1.12 (inactive) | -3.53 (inactive) | -0.193 (inactive) | 0.605 (inactive) | -1.23 (inactive) | -1.27 (inactive) | -1.15 | -0.263
